37 compounds from PubChem BioAssay can be followed below.

The nature of test [1]: Brca1-Bard1 BiLC signal decrease – luminescence, single concentration, counter-screen for Mdm2/MdmX interaction inhibitor project, confirmation (AID 504668). The conditions noted are these: Brca1/Bard1 bimolecular luciferase complementation counterscreen, at 8 µM, stronger effect = higher value.
In test [2] the target is PEG-3 (UniProt Q6IN02). The test can be described thus: inhibition of PEG-3 promoter-driven reporter – cell-based, HeLa, luciferase, CREF/GAPDH counter-screen panel, dose response (AID 624167). The conditions noted are these: CREF/GAPDH counter-screens; HeLa PEG-Prom luciferase reporter, overnight, run 1, dose range 1, at 100 µM (top of the series) unless noted. A general note: Counterscreens check selectivity or assay interference.
Chain of PEG-3 (Q6IN02 whole entry, looked up): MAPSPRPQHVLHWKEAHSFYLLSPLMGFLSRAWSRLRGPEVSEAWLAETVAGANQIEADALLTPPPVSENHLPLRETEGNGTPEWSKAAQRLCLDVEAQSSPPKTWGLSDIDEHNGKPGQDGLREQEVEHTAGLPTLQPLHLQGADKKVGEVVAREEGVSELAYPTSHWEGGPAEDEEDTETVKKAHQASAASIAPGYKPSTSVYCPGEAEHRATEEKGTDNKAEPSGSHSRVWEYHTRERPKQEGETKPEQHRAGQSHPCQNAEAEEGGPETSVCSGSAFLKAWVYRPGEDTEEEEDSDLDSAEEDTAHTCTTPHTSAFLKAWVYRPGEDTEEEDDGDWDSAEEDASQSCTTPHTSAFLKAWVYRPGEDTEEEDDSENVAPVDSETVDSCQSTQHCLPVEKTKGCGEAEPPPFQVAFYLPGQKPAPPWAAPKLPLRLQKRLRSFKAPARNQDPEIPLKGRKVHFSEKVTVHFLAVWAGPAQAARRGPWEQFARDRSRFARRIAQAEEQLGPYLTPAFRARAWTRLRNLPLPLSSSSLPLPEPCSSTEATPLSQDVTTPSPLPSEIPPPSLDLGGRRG

The target in test [3] is PEG-3 (UniProt Q6IN02). The description is as above. The conditions noted are these: CREF/GAPDH counter-screens; HeLa PEG-Prom luciferase reporter, overnight, run 2, dose range 1, at 100 µM (top of the series) unless noted.
In test [4] the test system is Rat fibroblasts (CREF). The test is described as above. The following applies: CREF/GAPDH counter-screens; run 1, dose range 1, at 100 µM (top of the series).
For test [5], the system named is Rat fibroblasts (CREF). Described as above. The conditions noted are these: CREF/GAPDH counter-screens; run 2, dose range 1, at 100 µM (top of the series).
Test [6] in a line: NF-kB reporter suppression in CF airway cells – cell-based, GFP fluorescence, single concentration, confirmation (AID 602472; in the data active means inhibition above about 40%;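 further: stimulus PAF is a Pseudomonas aeruginosa filtrate and not platelet activating factor; plate controls were DMSO wells with stimulus for no effect and unstimulated DMSO wells for full effect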). The conditions noted are these: KKLEB CF airway cells, PAF-induced NF-kB-GFP fluorescence, overnight; at 5 µM; stronger effect = higher value.
Test [7] can be described thus: NFkB reporter suppression in cystic fibrosis bronchial cells – cell-based, uHTS hits, panel, cytotoxicity readout, dose response (AID 624344). The conditions noted are these: CF bronchial epithelial cells, PAF-induced NFkB reporter inhibition, with PAF, run 1; at 79 µM (top of the series) unless noted.
Assay in test [8]: as above
The conditions noted are these: CF bronchial epithelial cells, PAF-induced NFkB reporter inhibition, with PAF, run 2; at 79 µM (top of the series) unless noted.

Test [9] can be described thus: inhibition of PEG-3 promoter luciferase signal – cell-based, HeLa, luciferase reporter, single concentration, confirmation (AID 602417;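 active means at 20 µM dose, 40% or more inhibition averaged across four replicates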). The conditions noted are these: HeLa PEG-Prom luciferase reporter, luminescence, overnight; at 20 µM; stronger effect = higher value. A general note: A reporter such as luciferase makes a cellular process visible.
In test [10] the target is Tumor necrosis factor receptor superfamily member 10B (Homo sapiens) (UniProt O14763). The test can be described thus: viability loss of caspase-8 NB7 cells with TRAIL – with/without TRAIL, luminescence panel, confirmation (AID 651596; in the data active means activity above about 50%). The following applies: NB7 neuroblastoma + caspase-8, TRAIL sensitization, NB7 Caspase-8, with TRAIL, mean of runs, at 10 µM, stronger effect = higher value.
Chain of Tumor necrosis factor receptor superfamily member 10B (Homo sapiens) (O14763 whole entry, looked up): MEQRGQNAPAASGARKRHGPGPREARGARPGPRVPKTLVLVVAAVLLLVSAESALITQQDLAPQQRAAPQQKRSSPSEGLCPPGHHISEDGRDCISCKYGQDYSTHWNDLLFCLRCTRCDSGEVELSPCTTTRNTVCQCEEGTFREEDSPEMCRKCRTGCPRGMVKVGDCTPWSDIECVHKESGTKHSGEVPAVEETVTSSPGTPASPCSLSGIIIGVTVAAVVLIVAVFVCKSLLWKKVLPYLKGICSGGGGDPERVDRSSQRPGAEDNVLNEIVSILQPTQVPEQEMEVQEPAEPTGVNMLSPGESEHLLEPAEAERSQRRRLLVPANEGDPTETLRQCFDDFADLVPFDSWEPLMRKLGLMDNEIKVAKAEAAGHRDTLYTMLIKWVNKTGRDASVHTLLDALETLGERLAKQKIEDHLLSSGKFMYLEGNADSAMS

Assay in test [11]: as above
The following applies: NB7 neuroblastoma + caspase-8, without TRAIL, NB7 Caspase-8, without TRAIL, mean of runs, at 10 µM.

This is one part of the list. Active and inactive are the calls of the source. Unless noted, how the calls were made is not given here.

For the compound `COc1ccc(C(O)(CC(C)C)C(CN2CCOCC2)c2ccccc2)cc1` (configuration not stated), the values for the inhibition (in [1]; with PEG-3 [2]; in the test with PEG-3 [3]) were 30.5% (active), 100% and 100%, respectively.

Take `CCN1C(=O)C(=Cc2cccc(OC)c2Oc2ccc([N+](=O)[O-])cc2[N+](=O)[O-])SC1=S`: the inhibition was 27.9% (active) in [1], 21.1% with PEG-3 [2] and 46.1% in the test with PEG-3 [3].

Turning to `COc1ccc(C(NC(=O)C(C)C)c2ccc3cccnc3c2O)cc1` (configuration not stated), the inhibition was 28.9% (active) in test [1]; 67.9% with PEG-3 [2]; 60.6% in the test with PEG-3 [3]; 75.6% with Rat fibroblasts (CREF) [4]; 61.5% in the test with Rat fibroblasts (CREF) [5].

`COc1cc(/C=C/C(=O)N2CCC=CC2=O)cc(OC)c1OC`: the inhibition in [1] is 26.8% (active); in the test with PEG-3 [2] it was 99.1%; with PEG-3 [3], 96.1%.

For the compound `Brc1ccc2ncnc(NCc3cccnc3)c2c1`, the inhibition is 26.8% (active) in test [1], 69.2% (active) in test [6], 105% in test [7] and 94.9% in [8].

Turning to `Cc1cc(C=C2C(=O)c3ccccc3C2=O)c(C)n1-c1ccccc1`, the inhibition was 34.3% (active) in test [1], 62.9% with PEG-3 [2] and 80.6% with PEG-3 [3].

Consider `Nc1nonc1-n1nnc(C(=O)N/N=C/c2cc(Br)ccc2O)c1CNc1ccccc1`, for which the inhibition in [1] was 30.5% (active); with PEG-3 [2], 89.3%; with PEG-3 [3] it was 81.9%; with Rat fibroblasts (CREF) [4], 54.5%; in the test with Rat fibroblasts (CREF) [5] it was 59.3%.

Turning to `Cc1ccc2occ(/C=N/NC(=O)c3ccccc3C)c(=O)c2c1`, the inhibition in [1] was 34.4% (active); in [6], 94.8% (active); in [7] it was 102%; in test [8], 110%.

As to `C/C(=N\NC(=O)c1c(C)nc2ccccn12)c1ccc(O)cc1O`, the inhibition in test [1] was 33.7% (active); with PEG-3 [2] it was 66.9%; with PEG-3 [3] it was 48.1%; with Rat fibroblasts (CREF) [4], 49.2%; in the test on Rat fibroblasts (CREF) [5], 56.5%.

Turning to `O=C1/C(=C\c2cccc(O)c2O)SC(=S)N1Cc1ccccc1`, the figures for the inhibition (in test [1]; with PEG-3 [2]; in the test with PEG-3 [3]) were 34.2% (active), 99.6% and 101%, respectively.

On to `O=C(/C=C/c1ccccc1)NC(NC(=S)Nc1cccc(Cl)c1)C(Cl)(Cl)Cl` (configuration not stated), for which the inhibition in test [1] is 25.6% (active); with PEG-3 [2] it was 98.2%; with PEG-3 [3], 99.4%.

Turning to `O=C(CNc1ccccc1)N/N=C/c1c(O)ccc2ccccc12`, the inhibition in test [1] was 26.6% (active); with PEG-3 [2], 44.6%; in the test with PEG-3 [3] it was 64.1%; in the test on Rat fibroblasts (CREF) [4] it was 73.1%; with Rat fibroblasts (CREF) [5], 49.7%.

As for `CC(C)(C)c1ccc(Cn2c(=O)cnc3ccccc32)cc1`, the inhibition in test [1] is 25.9% (active); with PEG-3 [2] it was 100%; with PEG-3 [3] it was 100%; in the test with Rat fibroblasts (CREF) [4], 98.2%; with Rat fibroblasts (CREF) [5] it was 84.5%.

For `COc1ccc(C(NC(C)=O)c2ccc3cccnc3c2O)c(OC)c1` (configuration not stated), the inhibition was 31.2% (active) in [1]; 64.7% with PEG-3 [2]; 59.9% in the test with PEG-3 [3]; -4.86% in the test with Rat fibroblasts (CREF) [4]; 50.2% in the test on Rat fibroblasts (CREF) [5].

As for `Cc1ccc(C(=O)O/N=C(\N)c2ccccn2)cc1`, the inhibition was 34% (active) in test [1]; 102% in the test with PEG-3 [2]; 100% with PEG-3 [3]; 100% with Rat fibroblasts (CREF) [4]; 101% in the test with Rat fibroblasts (CREF) [5].

Take `O=C1C(=C2SCCCS2)CC/C1=C\c1ccc(F)cc1`: the inhibition in [1] is 25.5% (active).

For `COc1cccc2sc(N(CCCN(C)C)C(=O)C(c3ccccc3)c3ccccc3)nc12`, the inhibition in test [1] was 24.8% (active); in [9], 99.6% (active); in the test with PEG-3 [2], 102%; in the test with PEG-3 [3], 95.1%.

For the compound `C=C(C)Cn1c(SCC(=O)N/N=C/c2c(O)ccc3ccccc23)nc2ccccc2c1=O`, the inhibition in test [1] is 31.4% (active); in the test with PEG-3 [2], 54.6%; in the test with PEG-3 [3], 7.84%.

`COc1ccc(-c2cn[nH]c2-c2ccc(OC)cc2)cc1`: the inhibition was 35.1% (active) in [1], 69.3% (active) in test [6], 104% in [7] and 104% in test [8].

In the case of `Cc1ccc(C(=O)Nc2cc3ccccc3oc2=O)cc1`, the inhibition was 31.8% (active) in test [1]; 84.5% in the test with PEG-3 [2]; 78.7% in the test with PEG-3 [3]; 84.6% in the test with Rat fibroblasts (CREF) [4]; 87.1% with Rat fibroblasts (CREF) [5].

Take `CNC[C@H](CC1CCCCC1)NC[C@H](NCCC1CCCC1)[C@H](C)O`: the inhibition is 30.2% (active) in [1], 97.4% (active) in test [9], 102% with PEG-3 [2] and 99.9% with PEG-3 [3].

`O=C1c2ccccc2S(=O)(=O)N1Cc1nc2ccccc2s1`: the values for the inhibition (in test [1]; with PEG-3 [2]; with PEG-3 [3]) were 32.9% (active), 101% and 83.4%, respectively.

For `CCOc1ccc(C(=O)O/N=C(\N)c2ccccn2)cc1`, the inhibition in [1] was 33% (active); with PEG-3 [2], 98%; with PEG-3 [3] it was 98.8%; with Rat fibroblasts (CREF) [4], 97.8%; in the test on Rat fibroblasts (CREF) [5], 98.6%.

Take `Cc1ccc(NC(=O)Cn2nnc(C(=O)NCCc3ccccc3)c2N)cc1Cl`: the inhibition in test [1] was 29.3% (active).

Turning to `CCN1CCN(C(c2ccc(C(F)(F)F)cc2)c2ccc3cccnc3c2O)CC1` (configuration not stated), the inhibition is 31.2% (active) in [1], 101% in the test with PEG-3 [2] and 99.4% with PEG-3 [3].

As for `Cc1cc(NC(c2ccc(Cl)cc2)c2ccc3cccnc3c2O)no1` (configuration not stated), the inhibition was 27.4% (active) in [1]; 37.1% in the test with PEG-3 [2]; 87.1% in the test with PEG-3 [3]; 37.2% with Rat fibroblasts (CREF) [4]; 44.8% in the test with Rat fibroblasts (CREF) [5].

In the case of `C=CCn1c(COc2ccccc2)nnc1SC(C)C(=O)N/N=C/c1cc(Cl)ccc1O` (configuration not stated), the inhibition in test [1] was 30.6% (active); with PEG-3 [2] it was 64%; in the test with PEG-3 [3], 86%; with Rat fibroblasts (CREF) [4], 37.9%; in the test on Rat fibroblasts (CREF) [5], 43.9%.

With `c1ccc(-c2noc(-c3ccc4c(c3)OCO4)n2)nc1`, the inhibition in test [1] is 29.3% (active); in the test with PEG-3 [2], 91.3%; with PEG-3 [3] it was 94.5%; with Rat fibroblasts (CREF) [4] it was 95.9%; with Rat fibroblasts (CREF) [5], 95.7%. The activity worked out at 93.2% in test [10] and 93.7% in test [11].

As for `COc1ccc(-c2nsc3c(N4CCCCC4C)ncnc23)cc1` (configuration not stated), the inhibition in [1] is 24.8% (active); with PEG-3 [2], 89.7%; in the test with PEG-3 [3], 93.5%. Besides, the figures for the activity in test [10] and in test [11] were 86.8% and 87.7%, respectively.

For `O=C(O)c1cccc(COc2ccc3c(c2)CCC3)c1`, the inhibition in test [1] is 24.1% (active); with PEG-3 [2], 98.5%; with PEG-3 [3], 99.1%; in the test on Rat fibroblasts (CREF) [4] it was 91.1%; with Rat fibroblasts (CREF) [5], 89.3%.

In the case of `COc1ccc(-c2csc3ncnc(NCCO)c23)cc1`, the inhibition in [1] is 26.2% (active); in test [7], 104%; in [8], 113%.

Take `CC(=O)c1cccc(NC(=O)Nc2cccnc2)c1`: the inhibition in test [1] was 27.6% (active); in [7] it was 119%; in [8] it was 93.2%.

Turning to `O=c1c2ccccc2sc2ccc(C#CC3(O)CCCCC3)cc12`, the inhibition in [1] is 25.4% (active); in the test with PEG-3 [2], 99.4%; with PEG-3 [3] it was 98%; in the test with Rat fibroblasts (CREF) [4] it was 100%; in the test on Rat fibroblasts (CREF) [5], 100%. For the same compound, the activity was determined as 97.6% in test [10] and 97.2% in [11].

Turning to `O=C(Nc1ccc(N2CCOCC2)cc1)c1cnsn1`, the inhibition in test [1] was 32.1% (active); with PEG-3 [2], 96.4%; with PEG-3 [3] it was 98.9%; in the test with Rat fibroblasts (CREF) [4], 97.9%; in the test with Rat fibroblasts (CREF) [5] it was 60.2%. Further, the values for the activity in test [10] and in test [11] were 78.7% and 75.9%, respectively.

Consider `Cc1[nH]nc2ncc(C(=O)c3ccccc3O)cc12`, for which the inhibition in test [1] is 30.4% (active); in test [7], 109%; in test [8], 92.1%.

`CN(C(=O)OC(C)(C)C)c1ccc(-c2nc3ccccc3s2)cc1`: the results for the inhibition (in [1]; with PEG-3 [2]; with PEG-3 [3]) were 24.8% (active), 96.5% and 98.2%, respectively. The activity came out at 92.6% in test [10] and 91.2% in test [11].

On to `Clc1cccc(Nc2ncnc3ccc(Br)cc23)c1`, for which the inhibition was 35.6% (active) in test [1], 109% in test [7] and 104% in test [8].

As usually defined, the inhibition is the relative decrease from the control value, in per cent.
